Where “and” joins values, the source holds several entries; their conditions need not be identical. Equal entries are not always repeated. The campaign covered roughly 5,500 compounds. About 2,000 (36%) were called active. Roughly 18% stayed inconclusive and do not appear here. No stated cut-off is given here; in the data, active means normalized growth mostly below about 0.91 (no sharp cut-off); inconclusive means no clear call, values can overlap the other calls; inactive means mostly above about 0.92. The list shows a part of the results.
Assay: chemical genetic growth profiling, strain panel (AID 1159580);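 further: tested at 20 µM; growth read once vehicle control cultures reached saturation at 30 °C; 1 = growth at the plate median or of vehicle wells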
Conditions: S. cerevisiae deletion strains, growth OD

Measured: normalized growth

CCOC(=O)CCCCCCCCCCCCC1C=CCC1 (centres undefined)
active: locus YAL013W, strain DEP1, stronger effect = lower value 0.054 | locus YBR021W, strain FUR4, stronger effect = lower value 0.0914 | locus YBR229C, strain ROT2, stronger effect = lower value 0.0494 | locus YCL029C, strain bik1, stronger effect = lower value 0.067 | locus YDL035C, strain GPR1, stronger effect = lower value 0.0527 | locus YDL074C, strain BRE1, stronger effect = lower value 0.0833 | locus YDL101C, strain DUN1, stronger effect = lower value 0.0581 | locus YDL134C, strain PPH21, stronger effect = lower value 0.0502 | locus YDL185W, strain tfp1, stronger effect = lower value 0.499 | locus YDL192W, strain arf1, stronger effect = lower value 0.0606 | locus YDR101C, strain arx1, stronger effect = lower value 0.0619 | locus YDR162C, strain NBP2, stronger effect = lower value 0.0522 | locus YDR318W, strain mcm21, stronger effect = lower value 0.0614 | locus YDR388W, stronger effect = lower value 0.0583 | locus YDR392W, strain spt3, stronger effect = lower value 0.497 | locus YDR502C, strain sam2, stronger effect = lower value 0.0641 | locus YEL061C, strain CIN8, stronger effect = lower value 0.054 | locus YER110C, stronger effect = lower value 0.0827 | locus YER155C, strain BEM2 (second series), stronger effect = lower value 0.594 | locus YER155C, strain BEM2, stronger effect = lower value 0.0734 | locus YER167W, strain BCK2, stronger effect = lower value 0.0529 | locus YGL078C, strain dbp3, stronger effect = lower value 0.688 | locus YGL086W, strain mad1, stronger effect = lower value 0.0537 | locus YGL248W, strain PDE1, stronger effect = lower value 0.0488 | locus YGR078C, strain PAC10, stronger effect = lower value 0.053 | locus YGR135W, strain pre9, stronger effect = lower value 0.06 | locus YGR252W, strain gcn5, stronger effect = lower value 0.11 | locus YHR013C, strain ard1, stronger effect = lower value 0.815 | locus YHR079C, strain IRE1 (second series), stronger effect = lower value 0.0604 | locus YHR094C, strain hxt1, stronger effect = lower value 0.0651 | locus YHR129C, strain ARP1, stronger effect = lower value 0.0559 | locus YHR200W, strain rpn10, stronger effect = lower value 0.0588 | locus YIL066C, strain RNR3, stronger effect = lower value 0.0493 | locus YIL073C, strain SPO22, stronger effect = lower value 0.148 | locus YIL125W, strain kgd1, stronger effect = lower value 0.773 | locus YIR030C, strain dcg1, stronger effect = lower value 0.0637 | locus YJL134W, strain LCB3, stronger effect = lower value 0.0504 | locus YJL168C, strain set2, stronger effect = lower value 0.0586 | locus YJL187C, strain SWE1 (second series), stronger effect = lower value 0.0498 | locus YJR043C, strain POL32, stronger effect = lower value 0.0731
0.0599 (active) and 0.989 (inactive): locus YJL095W, strain BCK1, stronger effect = lower value
inactive: locus YAL021C, strain ccr4, stronger effect = lower value 1.01 | locus YAL026C, strain drs2, stronger effect = lower value 1 | locus YAL030W, strain snc1, stronger effect = lower value 0.982 | locus YBL061C, strain skt5, stronger effect = lower value 0.977 | locus YBR009C, strain hhf1, stronger effect = lower value 0.922 | locus YBR023C, strain chs3, stronger effect = lower value 0.979 | locus YBR171W, strain sec66, stronger effect = lower value 0.973 | locus YBR231C, strain swc5, stronger effect = lower value 0.978 | locus YBR279W, strain paf1, stronger effect = lower value 0.981 | locus YCL011C, strain gbp2, stronger effect = lower value 0.967 | locus YCL016C, strain dcc1, stronger effect = lower value 0.981 | locus YCL061C, strain MRC1, stronger effect = lower value 0.983 | locus YCL069W, strain vba3, stronger effect = lower value 0.981 | locus YCR088W, strain abp1, stronger effect = lower value 0.983 | locus YDL005C, strain med2, stronger effect = lower value 0.974 | locus YDL040C, strain nat1, stronger effect = lower value 0.974 | locus YDR001C, strain nth1, stronger effect = lower value 0.994 | locus YDR069C, strain doa4, stronger effect = lower value 0.958 | locus YDR137W, strain rgp1, stronger effect = lower value 0.979 | locus YDR159W, strain sac3, stronger effect = lower value 0.978 | locus YDR195W, strain ref2 1.06 | locus YDR297W, strain sur2, stronger effect = lower value 0.984 | locus YDR334W, strain swr1, stronger effect = lower value 0.976 | locus YDR335W, strain msn5, stronger effect = lower value 1 | locus YEL003W, strain gim4, stronger effect = lower value 0.969 | locus YEL037C, strain rad23, stronger effect = lower value 0.989 | locus YEL061C, strain CIN8 (second series), stronger effect = lower value 0.978 | locus YER015W, strain faa2, stronger effect = lower value 0.982 | locus YER016W, strain bim1, stronger effect = lower value 0.978 | locus YER111C, strain swi4, stronger effect = lower value 0.958 | locus YFR010W, strain ubp6, stronger effect = lower value 0.969 | locus YGL167C, strain pmr1, stronger effect = lower value 0.972 | locus YGL173C, strain kem1, stronger effect = lower value 0.96 | locus YGL227W, strain vid30, stronger effect = lower value 0.962 | locus YGL240W, strain doc1, stronger effect = lower value 0.972 | locus YGL253W, strain hxk2, stronger effect = lower value 0.998 | locus YHR027C, strain rpn1, stronger effect = lower value 0.984 | locus YHR079C, strain IRE1, stronger effect = lower value 0.983 | locus YHR142W, strain chs7, stronger effect = lower value 0.975 | locus YJL092W, strain hpr5, stronger effect = lower value 0.994 | locus YJL095W, strain BCK1 (second series), stronger effect = lower value 0.969 | locus YJL115W, strain asf1, stronger effect = lower value 0.99 | locus YJL129C, strain trk1, stronger effect = lower value 0.91 | locus YJL154C, strain vps35, stronger effect = lower value 0.997 | locus YJL164C, strain tpk1, stronger effect = lower value 0.952 | locus YJL166W, strain qcr8, stronger effect = lower value 0.942 | locus YJL187C, strain SWE1, stronger effect = lower value 0.98
0.0494 (active) and 0.992 (inactive): locus YHR030C, strain SLT2, stronger effect = lower value

— PubChem BioAssay AID1159580 (chemical genetic matrix, 2015)
